Assay [1] is described as follows: A549 cell viability effects, profiling panel, calcein-AM fluorescence, 48 h, basal (AID 1162). Further: test concentration not given here. Conditions: higher = more signal.
The nature of assay [2]: adipocyte viability effects, profiling panel, cell-based, 3T3-L1 adipocytes, calcein-AM fluorescence, 48 h, basal (AID 1163). Further: test concentration not given here. Conditions: 3T3-L1 adipocytes viability, higher = more signal.
Assay [3] in a line: HepG2 cell viability effects, profiling panel, calcein-AM fluorescence, 48 h, basal (AID 1164). Further: test concentration not given here. Conditions: higher = more signal.
The nature of assay [4]: MM1S cell viability effects, profiling panel, calcein-AM fluorescence, 48 h, basal (AID 1165).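 Further: viability of MM1S multiple myeloma cells under basal unstimulated conditions; test concentration not given here.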 Conditions: higher = more signal.
A short description of assay [5]: basal RPMI8226 viability, no added stimulus, profiling panel, cell-based, calcein-AM fluorescence, 48 h, PK04 Diversity Set (AID 1166).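 Further: cells grown under basal conditions without added stimulus; test concentration not given here.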 Conditions: RPMI8226 myeloma viability, higher = more signal.
Assay [6] can be described thus: basal HepG2 mitochondrial membrane potential changes, profiling panel, cell-based, JC-1 fluorescence, 24 h, 100 nL compound (AID 1167). Further: test concentration not given here. Conditions: higher = more signal.
Assay [7] can be described thus: basal 3T3-L1 adipocyte mitochondrial potential changes, profiling panel, cell-based, JC-1 fluorescence, 3T3-L1 adipocytes, 24 h, 100 nL compound (AID 1168). Further: test concentration not given here. Conditions: JC-1 mitochondrial fluorescence, higher = more signal, called active from +8 up or from −8 down.
A short description of assay [8]: basal RPMI8226 mitochondrial membrane potential changes, profiling panel, cell-based, JC-1 fluorescence, 24 h, 100 nL compound (AID 1169). Further: test concentration not given here. Conditions: RPMI8226 myeloma, JC-1 mitochondrial potential fluorescence, higher = more signal.
Assay [9] in a line: basal MM1S mitochondrial membrane potential changes, profiling panel, cell-based, JC-1 fluorescence, 24 h, 100 nL compound (AID 1170). Further: test concentration not given here. Conditions: higher = more signal.
Assay [10] in a line: A549 lung cancer cell viability effects, profiling panel, resazurin fluorescence, 24 h, PK04 Diversity Set (AID 1171). Further: test concentration not given here. Conditions: higher = more signal, called active from +8 up or from −8 down. On the technique in general: Alamar Blue is a resazurin reagent that responds to reducing activity.
A short description of assay [11]: HepG2 liver cancer cell viability effects, profiling panel, resazurin fluorescence, 24 h, PK04 Diversity Set (AID 1172). Further: test concentration not given here. Conditions: higher = more signal.
Assay [12] is described as follows: basal S. cerevisiae growth modulation, no modifier, primary screen, OD600, strain BY4716, 24 h, basal condition (AID 1173). Conditions: OD600, 24 h, higher = more signal, called active from +8 up or from −8 down.
Assay [13] is described as follows: MM1S myeloma cell viability, profiling panel, resazurin fluorescence, basal, 24 h, PK04 Diversity Set (AID 1174).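 Further: MM1S multiple myeloma cell line; test concentration not given here.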 Conditions: higher = more signal, called active from +8 up or from −8 down.
The target of assay [14] is Dihydroorotate dehydrogenase (quinone), mitochondrial (Plasmodium falciparum (isolate 3D7)) (UniProt Q08210). Put plainly: PfDHODH enzyme inhibitors, primary screen, biochemical, C-terminal His tag, absorbance 600 nm (AID 1175).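 Further: recombinant parasite enzyme with a five histidine tag at its C terminus; test concentration not given here.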 Conditions: DCIP absorbance 600 nm, higher = more signal, called active from +8 up or from −8 down.
The nature of assay [15]: P. aeruginosa biofilm formation inhibitors, primary screen, strain PAO1, LB-PBS medium, absorbance 600 nm (AID 1176). Further: test concentration not given here. Conditions: P. aeruginosa PAO1 growth/biofilm, A600, 12 h; higher = more signal.
Assay [16] in a line: S. cerevisiae RM11-1a growth modifiers, primary screen, strain RM11-1a, OD600, basal, 24 h (AID 1177).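 Further: cultures grown under basal conditions with no added stressor; test concentration not given here.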 Conditions: OD600, 24 h, higher = more signal, called active from +8 up or from −8 down.
Assay [17] is described as follows: E. coli acrAB mutant growth effects, primary screen, E. coli filamentation inducers, strain DRC39, OD650, 24 h (AID 1178).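 Further: growth measured as culture turbidity by optical density at 650 nm; test concentration not given here.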 Conditions: higher = more signal, called active from +8 up or from −8 down.
A short description of assay [18]: E. coli acrAB mutant growth effects, primary screen, E. coli filamentation inducers, strain DRC39, OD650, 48 h (AID 1179).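 Further: screen aims at cell division blockers that make cells filament.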 Conditions: E. coli DRC39 delta-acrAB growth, higher = more signal, called active from +8 up or from −8 down.
Assay [19] is described as follows: RPMI8226 myeloma cell viability, profiling panel, resazurin fluorescence, basal, 24 h, PK04 Diversity Set (AID 1180).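 Further: RPMI8826 multiple myeloma cell line at 5000 cells per well; test concentration not given here.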 Conditions: higher = more signal.
In assay [20] the target is E3 ubiquitin-protein ligase XIAP (Homo sapiens) (UniProt P98170). In words: XIAP binders, primary screen, biophysical, small-molecule microarray, fluorescence 635 nm (AID 1181).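 Further: score merges 667 nm emission and signal to noise over triplicate slides.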 Conditions: small-molecule microarray binding, higher = more signal.

Molecules are shown by their SMILES. Active and inactive are the calls of the source. Unless noted, how the calls were made is not given here.

Sequence of Dihydroorotate dehydrogenase (quinone), mitochondrial (Plasmodium falciparum (isolate 3D7)) (Q08210 whole entry, looked up): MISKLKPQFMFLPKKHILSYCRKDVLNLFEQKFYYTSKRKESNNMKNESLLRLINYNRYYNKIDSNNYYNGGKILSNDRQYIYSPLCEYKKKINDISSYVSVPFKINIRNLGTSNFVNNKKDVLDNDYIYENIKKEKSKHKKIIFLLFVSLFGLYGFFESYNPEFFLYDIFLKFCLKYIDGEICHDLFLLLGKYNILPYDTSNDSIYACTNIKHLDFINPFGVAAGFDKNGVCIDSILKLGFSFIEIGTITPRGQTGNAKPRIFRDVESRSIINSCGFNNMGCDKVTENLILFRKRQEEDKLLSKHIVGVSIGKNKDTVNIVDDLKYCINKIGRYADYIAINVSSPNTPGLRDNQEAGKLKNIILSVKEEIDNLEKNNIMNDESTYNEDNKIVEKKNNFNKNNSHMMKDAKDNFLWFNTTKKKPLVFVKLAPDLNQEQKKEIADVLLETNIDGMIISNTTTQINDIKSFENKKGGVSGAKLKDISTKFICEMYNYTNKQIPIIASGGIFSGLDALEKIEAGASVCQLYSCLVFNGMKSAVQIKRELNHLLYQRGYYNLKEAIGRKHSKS
Sequence of E3 ubiquitin-protein ligase XIAP (Homo sapiens) (P98170 whole entry, looked up): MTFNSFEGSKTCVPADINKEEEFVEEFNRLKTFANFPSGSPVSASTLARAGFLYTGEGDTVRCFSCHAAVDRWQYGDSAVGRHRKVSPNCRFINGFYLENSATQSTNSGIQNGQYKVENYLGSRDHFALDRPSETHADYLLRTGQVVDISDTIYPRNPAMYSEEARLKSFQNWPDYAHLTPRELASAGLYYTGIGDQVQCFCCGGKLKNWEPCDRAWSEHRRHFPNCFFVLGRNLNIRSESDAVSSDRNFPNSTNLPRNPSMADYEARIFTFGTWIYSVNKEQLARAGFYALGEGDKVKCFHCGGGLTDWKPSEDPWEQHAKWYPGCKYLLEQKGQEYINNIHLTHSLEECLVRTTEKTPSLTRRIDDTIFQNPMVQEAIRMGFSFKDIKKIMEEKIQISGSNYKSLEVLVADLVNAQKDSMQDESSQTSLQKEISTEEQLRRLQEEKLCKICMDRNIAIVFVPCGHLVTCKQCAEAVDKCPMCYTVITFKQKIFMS

For the compound `C=C(C(=O)CC[C@H](OC(=O)c1cccnc1)c1cccc(OCCO)c1)C(C)C`, the z-score was 0.647 in [1]; 0.47 in assay [2]; -0.419 in assay [3]; -2.44 in assay [4]; -1.46 in assay [5]; -1.03 in [6]. Also, the z-score was 0.584 (inactive) in assay [7]; -0.0636 in [8]; -0.326 in assay [9]; 0.371 (inactive) in [10]; 0.0418 in [11]; 1.06 (inactive) in [12]. The z-score in [13] is -1.16 (inactive); in assay [15] it was -0.116 (inactive); in assay [16], 2.01 (inactive); in [17] it was 0.675 (inactive); in assay [18], 0.297 (inactive); in [19], -1.36. Moreover, the composite z-score in [14] was 0.612 (inactive); in [20], -0.0117.

In the case of `C#CCNC(=O)[C@H](Cc1ccccc1)NC(=O)[C@@H](N=[N+]=[N-])C(C)C`, the z-score in assay [1] is -0.447; in assay [2] it was -0.804; in [3], 0.0785; in [4] it was 0.579; in assay [5], 0.116; in [6], -0.266. Further, the z-score is -0.503 (inactive) in [7]; -0.205 in assay [8]; 0.254 in assay [9]; 0.903 (inactive) in assay [10]; 0.664 in [11]; -1.19 (inactive) in [12]. The z-score is 0.633 (inactive) in assay [13]; -0.24 (inactive) in assay [15]; -0.597 (inactive) in [16]; 0.713 (inactive) in assay [17]; 0.626 (inactive) in assay [18]; 0.816 in assay [19]. Moreover, the composite z-score in [14] was -0.635 (inactive); in assay [20] it was 0.117.

Regarding `C=C1C2CC3C(=C4C(CO[C@@H]4[C@H]4CCCN4S(=O)(=O)c4ccccc4[N+](=O)[O-])C4C(=O)N(C)C(=O)C34)CC2C(=O)N1C` (stereo not given in full), the z-score is -0.704 in assay [1]; 0.332 in assay [2]; -0.0708 in assay [3]; -3.31 in assay [4]; -1.28 in [5]; -1.83 in assay [6]. Besides, the z-score was -0.543 (inactive) in [7]; 0.485 in [8]; -0.347 in assay [9]; -0.123 (inactive) in assay [10]; -0.398 in assay [11]; -1.05 (inactive) in assay [12]. Besides, the z-score was -0.316 (inactive) in assay [13]; 0.413 (inactive) in [15]; -0.302 (inactive) in assay [16]; -0.579 (inactive) in assay [17]; -0.219 (inactive) in assay [18]; -0.864 in [19]. Moreover, the values for the composite z-score in assay [14] and in assay [20] were -0.911 (inactive) and -0.102, respectively.

In the case of `COc1cc2c(cc1OC)CN(C(=O)[C@H]1[C@@H]3C(=O)O[C@@H](c4ccccc4)[C@@H](c4ccccc4)N3[C@@H](c3ccc(OCCO)cc3)[C@]13C(=O)Nc1ccc(C#CCCO)cc13)CC2`, the z-score was 0.269 in [1]; -0.16 in [2]; -0.142 in [3]; -0.0509 in assay [4]; 0.77 in assay [5]; -1.21 in [6]. The z-score in [7] was 0.764 (inactive); in assay [8], -0.453; in [9], -1.07; in assay [10] it was 0.604 (inactive); in assay [11], 0.687; in assay [12], 2.35 (inactive). For the same compound, the z-score in [13] was 0.113 (inactive); in assay [15], 1.56 (inactive); in assay [16], 2.49 (inactive); in [17] it was -0.321 (inactive); in assay [18], -0.61 (inactive); in assay [19], 0.969. Moreover, the composite z-score in assay [14] is 0.129 (inactive); in assay [20], -0.351.

With `C=C[C@@H](COC(C)=O)NS(=O)(=O)c1ccc(Br)cc1`, the z-score is 0.0976 in [1]; -0.342 in [2]; 1.04 in assay [3]; -2.08 in assay [4]; -1.74 in assay [5]; -0.742 in assay [6]. The z-score is -0.195 (inactive) in assay [7]; -0.0875 in [8]; -0.259 in assay [9]; -1.82 (inactive) in assay [10]; -1.44 in assay [11]; -11.8 (active) in assay [12]. For the same compound, the z-score in [13] was -1.82 (inactive); in [15], -0.152 (inactive); in [16] it was 0.628 (inactive); in assay [17], -0.528 (inactive); in assay [18], 0.0818 (inactive); in [19], -0.978. For the same compound, the composite z-score in [14] is -0.502 (inactive); in assay [20], -0.184.

On to `CC(C)CN1C(=O)[C@@]2(c3ccc([N+](=O)[O-])cc3)CC(=O)N(CC34CC5CC(CC(C5)C3)C4)[C@@H]2c2ccc(CO)cc21`, for which the z-score in assay [1] is -0.181; in assay [2], 1.04; in assay [3], -0.744; in [4], -0.0484; in assay [5], -0.544; in assay [6], -0.849. Further, the z-score was -0.316 (inactive) in assay [7]; 0.833 in assay [8]; -2.29 in [9]; -0.186 (inactive) in [10]; -1.64 in assay [11]; -0.22 (inactive) in assay [12]. In addition, the z-score in assay [13] was 0.113 (inactive); in assay [15], 0.146 (inactive); in [16] it was -0.855 (inactive); in assay [17], 0.197 (inactive); in assay [18] it was -0.213 (inactive); in assay [19], 0.248. Besides, the composite z-score in assay [14] is -4.84 (inactive); in [20] it was -0.289.

In the case of `CC(C)OC(=O)CC(=O)CC(O)c1cccc(C#N)c1` (stereo not given), the z-score was 1.59 in assay [1]; 0.136 in [2]; 0.886 in assay [3]; 0.387 in assay [4]; 0.518 in assay [5]; 0.575 in [6]. Besides, the z-score was 0.837 (inactive) in assay [7]; 0.105 in assay [8]; -1.56 in assay [9]; 0.481 (inactive) in assay [10]; 0.532 in [11]; -0.167 (inactive) in assay [12]. The z-score is 0.343 (inactive) in assay [13]; 0.533 (inactive) in [15]; -0.828 (inactive) in [16]; 0.283 (inactive) in assay [17]; 1.93 (inactive) in [18]; -0.0069 in [19]. Further, the composite z-score in assay [14] was -1.29 (inactive); in assay [20], -0.267.

`CC=CC(O)C1C=CC2C(=O)N(c3ccccc3)C(=O)C2N1Nc1ccccc1` (stereo not given): the z-score was 1.04 in assay [1]; -0.511 in [2]; 1.05 in assay [3]; 0.214 in assay [4]; -0.279 in assay [5]; -0.222 in [6]. For the same compound, the z-score in [7] is 0.243 (inactive); in assay [8], -0.866; in assay [9] it was -0.749; in [10], 0.0599 (inactive); in assay [11] it was 0.965; in assay [12] it was -1.01 (inactive). Moreover, the z-score is 0.171 (inactive) in assay [13]; 1.89 (inactive) in [15]; -0.564 (inactive) in assay [16]; 0.176 (inactive) in assay [17]; 0.412 (inactive) in assay [18]; 0.394 in [19]. In addition, the figures for the composite z-score in [14] and in assay [20] were -0.174 (inactive) and 0.649, respectively.

The record behind these values is PubChem BioAssay.
